GLP1R ag = activates the human GLP-1 receptor; P43220; HEK293 GLP-1R CRE-luciferase, luminescence, 4-6 h; cells express a hypersensitive GLP-1R form; Potency, µM (series often up to 45.6 µM), without a hit: at the highest dose activation, hits mostly activators; hit rate 0.007% among 380,000; further: % of control where 0% means no effect
ALOX12 inh = inhibitors of human 12S-lipoxygenase ALOX12; hit rate 1.1% among 580,000; P18054; Potency, µM (titrated, usually from 108 µM), for inactives: at the top dose activity change, negative = inhibition, usual class: inhibitors; purified 12hLO, xylenol orange hydroperoxide absorbance; further: on the % scale 0 is the no-effect control and ±100 the full control effect
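Purified human 12hLO at 150 nM in 25 mM Hepes, 0.01% Triton X-100, pH 7.0, preincubated 15 min at room temperature with compound. Reaction started with 40 uM arachidonic acid, 30 min at room temperature. Hydroperoxide measured by Fe-xylenol orange, 573/405 nm absorbance ratio.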
GRP78 ERSR act = induces the endoplasmic reticulum stress response in human glioma cells; Potency, µM, inactives show at the highest dose activation, actives largely listed as activators; hit rate 0.02% among 420,000; U87-MG GRP78 promoter luciferase reporter, 16 h; AID 602332; further: series mostly up to about 76 µM; % of control where 0% means no effect; nearly all actives have a fitted effect of over 35% in size
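ERSR induction read as luciferase luminescence (Bright-Glo, 10 min at room temperature) in stably transfected human U87-MG glioma cells exposed to compounds for 16 h, using GRP78 as sensor.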
GLS inhibitor = inhibitors of human glutaminase (GLS) | O94925 | GLS enzymatic activity, qHTS titration | Potency, µM (titrated, usually from 45.5 µM), for inactives: top-dose activity change, negative = inhibition, most hits filed as inhibitors | hit rate 0.21% among 410,000 | AID 624170; further: on the % scale 0 is the no-effect control and ±100 the full control effect
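Compounds were pin-transferred onto hKGA, after which L-glutamine (1 mM solution) and a detection mix of glutamate oxidase, HRP and Amplex Red were added. Initial and 30 min RT fluorescence reads were collected.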
GLP-1R inv ag = inverse agonists of human GLP-1 receptor | Potency, µM (doses to about 38.3 µM), for the others: at the highest dose activity change, negative = inhibition, hits mostly inhibitors | hit rate 1.6% among 410,000 | P43220 | HEK293 GLP-1R CRE-luciferase, luminescence, 24 h; GLP-1R form is constitutively active; further: on the % scale 0 is the no-effect control and ±100 the full control effect; nearly all actives have a fitted effect of over 55% in size
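GLP-1R inverse agonism mode: basal reporter luminescence in engineered HEK293 cells measured after one day of compound exposure at 37 deg C, with a 12 min room-temperature detection step.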
PTHR1 agonist = PTHR1 (human) receptor agonism; HEK293 GP2 PTHR1 cells, GloSensor cAMP luminescence, 1 h; Potency, µM (titrated, usually from 115 µM), for inactives: at the top dose activation, actives largely listed as activators; hit rate 0.075% among 410,000; AID 743266; further: nearly all actives have a fitted effect of over 55% in size
Target sequence (Q03431 whole entry, looked up): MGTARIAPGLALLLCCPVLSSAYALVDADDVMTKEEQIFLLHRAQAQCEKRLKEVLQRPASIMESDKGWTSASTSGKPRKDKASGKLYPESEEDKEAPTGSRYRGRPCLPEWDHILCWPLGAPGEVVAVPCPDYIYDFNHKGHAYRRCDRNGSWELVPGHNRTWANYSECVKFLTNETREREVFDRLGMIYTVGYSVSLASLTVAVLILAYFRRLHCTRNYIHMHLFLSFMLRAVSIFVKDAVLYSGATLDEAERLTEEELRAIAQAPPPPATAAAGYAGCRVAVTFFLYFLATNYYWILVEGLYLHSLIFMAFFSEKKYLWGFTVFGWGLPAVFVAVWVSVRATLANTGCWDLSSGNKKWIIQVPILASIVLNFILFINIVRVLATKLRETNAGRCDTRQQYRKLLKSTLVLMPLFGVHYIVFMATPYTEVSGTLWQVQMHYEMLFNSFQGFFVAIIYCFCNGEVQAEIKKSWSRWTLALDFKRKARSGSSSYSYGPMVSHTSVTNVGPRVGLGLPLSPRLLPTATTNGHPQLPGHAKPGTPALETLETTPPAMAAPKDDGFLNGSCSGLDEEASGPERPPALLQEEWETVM
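HEK-293-derived GP2 cells expressing PTHR1 and a GloSensor cAMP reporter, 3,000/well, plated overnight, given luciferin plus IBMX (each 0.5 mM as added) for 1 h at 37 °C, then compound for 1 h at 37 °C. Luminescence was read after 15 min at room temperature.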
The depositor's hits bear a star; i = inactive; ? = inconclusive; . = no result shown; ! = not confirmed by another sample; [ ] = another dose, or the depositor's remark. Shown are actives, neighbours in structure and some others; about 2.3% of the full set was active somewhere. The call rests on the fitted dose curve; in most records, active means well fitted curve in the direction sought with a large enough effect; inconclusive means small, poorly fitted or top-dose-only effect, or another doubt; inactive means no such curve, though single readings can be large; an effect the other way counts as inactive or inconclusive. Potency means the concentration at half of the fitted maximal effect.

SMILES	GLP1R ag	ALOX12 inh	GRP78 ERSR act	GLS inhibitor	GLP-1R inv ag	PTHR1 agonist
Cc1cc(C(=O)CSc2ncnc3ccccc23)c(C)n1C1CC1	0.5%	15.8µM*!	6.5%	14.9%	15.1%	-40.1%
Cc1ccc(/C=N/NC(=O)c2n[nH]c3c2CCCC3)cc1	24.7%	248.3%	0.8%	2.3%	?	-22.1%
CN(Cc1ccccc1N1CCCC1)C(=O)c1cc2cc(Cl)ccc2o1	6.9%	136.1%	-0.5%	14.0%	?	-65.1%
O=C(O)c1cc(N2N=C(C(F)(F)F)/C(=C/C=C/c3ccco3)C2=O)ccc1Cl	-3.0%	5.62µM*	-4.4%	8.91µM*	-20.3%	-70.1%
Cc1ccc2c(c1)S/C(=C\c1cccc[n+]1C)N2CCO	-8.6%	0.0%	-3.9%	18.4%	-25.3%	i
COc1cccc(C(=O)NC2CC3CCCC(C2)N3CC(=O)Nc2ccc(N(C)C)cc2)c1 (configuration not stated)	-6.3%	-1.9%	-1.2%	19.4%	?	-16.3%
CC1(C)CC(C)(c2ccc(O)cc2O)N(c2cccc(Cl)c2)C(=S)N1 (configuration not stated)	-0.7%	?	-10.3%	-2.1%	-13.6%	i
CCCc1noc(-c2ccn3c(CNC(=O)Cc4ccccc4OC)nnc3c2)n1	.	50.1µM*	.	.	.	.
CN(C)CC/C=C1\c2ccccc2COc2ccccc21	-1.1%	-15.7%	-2.7%	-0.6%	10µM*	-21.2%
CC1(C)CC(N=c2cc(-c3ccccc3)oc3ccc(Cl)cc23)CC(C)(C)N1	-3.1%	?	5.9%	-2.3%	3.55µM*	i
CC(=O)Nc1cccc(NC(=O)c2cccc(S(=O)(=O)N3CCN(Cc4ccccc4)CC3)c2)c1	-8.0%	-20.4%	-2.4%	0.2%	?	i
CC(Oc1ccc(F)cc1Cl)C(=O)NN (configuration not stated)	.	37.7%	.	.	.	.
Cc1nc(-c2cccc(S(=O)(=O)N3CCC(C(=O)NCc4ccc5c(c4)OCO5)CC3)c2)no1	.	8.0%	.	.	.	.
N#Cc1cccc(C(=O)C(C#N)C(=O)Nc2cccc(C(F)(F)F)c2)c1 (configuration not stated)	.	24.2%	.	.	.	.
CCCN(CCC)Cc1cc(=O)oc2cc(OC)c(Cl)cc12	-3.8%	31.6µM*	-3.8%	-5.6%	?	-17.1%
CSc1ccc(NC(C)=O)cc1	.	-43.6%	.	.	.	.
COc1ccc(/C=C/C(=O)Sc2ccc(C)cc2)cc1	.	1.9%	.	.	.	.
O=C(COc1ccccc1)Nc1ccccc1N1CCCCC1	4.0%	0.0%	-6.4%	0.1%	11.2µM*	i
N#Cc1ccc(CSc2nnc(NC(=O)c3ccc4ncsc4c3)s2)cc1	2.2%	?	0.6%	3.98µM*	2.4%	i
Cc1ccccc1-c1nn(-c2ccc(F)cc2F)cc1CNCCCN(C)C	8.8%	-6.0%	-5.9%	10µM*	?	-0.8%
COc1ccc(C)cc1-n1[nH]nnc1=S	5.4%	?	-3.6%	-0.6%	-9.1%	i
COc1cc(/C=C(\C#N)c2ccccn2)cc(OC)c1O	16.0%	?	0.9%	19.5%	1.9%	12.2%
O=C(Nc1ccc(Br)cc1)c1ccc(F)c(S(=O)(=O)NC2CCCCCC2)c1	.	3.8%	-0.2%	-0.4%	3.16µM*	-58.6%
CCCc1noc(-c2ccn3c(CNC(=O)c4c(F)cccc4F)nnc3c2)n1	.	64.8%	.	.	.	.
Cc1ccc(S(=O)(=O)N2[C@@H](c3ccc(Br)cc3)C(C(=O)O)=CC[C@H]2c2ccc(C(C)C)cc2)cc1	8.1%	35.5µM*	0.1%	31.4%	?	-43.4%
